Results on 16 compounds are retold here after PubChem BioAssay.

Active and inactive are the calls of the source.

Experiment [1] in a line: binders of probe aFSTL3 on microarray, primary screen, stem cell growth factor project, biochemical, small-molecule microarray, fluorescence 635/667 (AID 1064).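 Note: measures binding of the biotinylated anti-FSTL3 antibody to printed compounds.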 The note with it: higher = more signal.
Experiment [2] can be described thus: binders from COS7 lysate, DM2A8 probe, primary screen, torsin A project, cell lysate, small-molecule microarray, fluorescence 635/667 (AID 1065). The note with it: higher = more signal, COS7 lysate expressing mutant human TOR1A.
The nature of experiment [3]: binders of probe aFGF2 on microarray, primary screen, stem cell growth factor project, biochemical, small-molecule microarray, fluorescence 635/667 (AID 1067).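 Note: measures binding of biotinylated aFGF2 protein to printed compounds on slides; z-score merges feature fluorescence and signal-to-noise across triplicate slides.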 The note with it: higher = more signal.
A short description of experiment [4]: binders of probe aFGF10 on microarray, primary screen, stem cell growth factor project, biochemical, small-molecule microarray, fluorescence 635/667 (AID 1071).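 Note: score merges 667 nm spot intensity and signal to noise from triplicate slides.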 The conditions noted are these: higher = more signal.
Experiment [5] deals with Neurogenic locus notch homolog protein 2 (Homo sapiens) (UniProt Q04721). Description: Notch2 binders on small-molecule microarrays, primary screen, biochemical, small-molecule microarray, 635 nm fluorescence, stem cell growth factors (AID 1073). The note with it: Notch2 binding, higher = more signal.
Sequence of Neurogenic locus notch homolog protein 2 (Homo sapiens) (Q04721 whole entry, looked up, canonical isoform): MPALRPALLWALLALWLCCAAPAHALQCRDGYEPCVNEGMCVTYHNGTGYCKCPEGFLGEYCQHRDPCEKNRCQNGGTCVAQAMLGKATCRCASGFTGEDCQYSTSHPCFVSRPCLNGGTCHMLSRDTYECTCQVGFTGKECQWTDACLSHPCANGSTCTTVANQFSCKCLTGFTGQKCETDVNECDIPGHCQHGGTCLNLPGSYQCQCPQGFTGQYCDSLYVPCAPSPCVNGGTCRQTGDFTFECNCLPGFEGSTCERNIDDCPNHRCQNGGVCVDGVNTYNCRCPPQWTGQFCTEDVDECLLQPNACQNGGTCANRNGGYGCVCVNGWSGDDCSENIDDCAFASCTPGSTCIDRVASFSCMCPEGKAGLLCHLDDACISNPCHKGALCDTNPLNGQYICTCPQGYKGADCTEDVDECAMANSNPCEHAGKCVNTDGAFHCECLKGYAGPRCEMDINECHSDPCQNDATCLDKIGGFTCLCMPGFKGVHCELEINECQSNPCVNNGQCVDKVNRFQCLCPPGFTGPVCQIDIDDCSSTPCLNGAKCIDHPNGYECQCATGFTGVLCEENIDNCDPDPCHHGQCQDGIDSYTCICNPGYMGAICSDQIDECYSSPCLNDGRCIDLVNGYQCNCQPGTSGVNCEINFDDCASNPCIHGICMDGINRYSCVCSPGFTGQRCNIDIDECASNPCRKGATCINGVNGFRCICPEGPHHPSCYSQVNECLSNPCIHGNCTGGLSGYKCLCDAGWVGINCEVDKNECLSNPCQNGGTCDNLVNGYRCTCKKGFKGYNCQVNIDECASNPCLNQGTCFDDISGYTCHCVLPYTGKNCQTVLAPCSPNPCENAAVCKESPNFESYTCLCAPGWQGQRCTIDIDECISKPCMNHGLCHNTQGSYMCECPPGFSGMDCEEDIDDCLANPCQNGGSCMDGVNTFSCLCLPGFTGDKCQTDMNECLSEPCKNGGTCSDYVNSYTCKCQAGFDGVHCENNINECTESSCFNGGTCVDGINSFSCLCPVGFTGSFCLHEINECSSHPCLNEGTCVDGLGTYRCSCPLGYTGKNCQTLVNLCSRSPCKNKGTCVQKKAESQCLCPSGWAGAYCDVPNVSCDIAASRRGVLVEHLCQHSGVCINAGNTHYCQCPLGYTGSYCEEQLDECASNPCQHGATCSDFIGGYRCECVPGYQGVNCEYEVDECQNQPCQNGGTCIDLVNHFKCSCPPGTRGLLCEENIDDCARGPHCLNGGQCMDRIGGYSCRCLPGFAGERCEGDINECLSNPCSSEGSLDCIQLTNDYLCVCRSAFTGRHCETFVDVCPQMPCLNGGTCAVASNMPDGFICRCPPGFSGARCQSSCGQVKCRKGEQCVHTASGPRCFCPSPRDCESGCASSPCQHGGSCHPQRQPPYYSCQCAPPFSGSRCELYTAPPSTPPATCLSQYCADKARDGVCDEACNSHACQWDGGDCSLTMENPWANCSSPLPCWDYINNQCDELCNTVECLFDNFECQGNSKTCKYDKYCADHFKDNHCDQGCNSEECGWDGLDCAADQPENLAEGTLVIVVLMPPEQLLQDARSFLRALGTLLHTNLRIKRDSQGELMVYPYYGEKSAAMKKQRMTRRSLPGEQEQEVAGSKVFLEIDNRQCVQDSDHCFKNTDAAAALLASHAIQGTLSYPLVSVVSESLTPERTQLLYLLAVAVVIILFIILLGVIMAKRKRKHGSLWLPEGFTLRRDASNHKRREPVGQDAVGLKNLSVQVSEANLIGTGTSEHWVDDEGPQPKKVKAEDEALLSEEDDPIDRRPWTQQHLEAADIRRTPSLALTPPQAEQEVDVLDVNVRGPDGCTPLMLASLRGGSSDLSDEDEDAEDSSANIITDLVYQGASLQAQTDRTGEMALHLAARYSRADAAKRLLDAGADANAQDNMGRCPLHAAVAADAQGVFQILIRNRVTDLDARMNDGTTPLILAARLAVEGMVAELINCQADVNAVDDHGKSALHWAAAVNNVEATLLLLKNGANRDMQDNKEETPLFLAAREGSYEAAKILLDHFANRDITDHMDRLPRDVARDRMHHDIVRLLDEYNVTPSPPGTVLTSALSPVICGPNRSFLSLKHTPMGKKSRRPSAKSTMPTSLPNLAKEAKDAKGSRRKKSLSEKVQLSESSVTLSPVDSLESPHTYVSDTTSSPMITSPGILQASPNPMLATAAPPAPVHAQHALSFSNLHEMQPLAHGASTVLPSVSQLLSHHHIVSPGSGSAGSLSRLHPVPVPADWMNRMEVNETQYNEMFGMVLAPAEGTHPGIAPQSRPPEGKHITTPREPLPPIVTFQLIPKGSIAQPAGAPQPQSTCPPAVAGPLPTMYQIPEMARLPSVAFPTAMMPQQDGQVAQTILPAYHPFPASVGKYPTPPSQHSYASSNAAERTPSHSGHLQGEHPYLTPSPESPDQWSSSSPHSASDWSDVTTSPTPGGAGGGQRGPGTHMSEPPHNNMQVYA
In experiment [6] the target is Pro-neuregulin-1, membrane-bound isoform (Homo sapiens) (UniProt Q02297). Description: NRG1 binders on small-molecule microarrays, primary screen, psychiatric disease protein project, biochemical, small-molecule microarray, fluorescence 635/667 (AID 1075).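 Note: score combines 667 nm spot fluorescence with signal to noise.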 The note with it: NRG1 binding, 635 nm fluorescence, higher = more signal.
Sequence of Pro-neuregulin-1, membrane-bound isoform (Homo sapiens) (Q02297 whole entry, looked up, the tested form may be a part, canonical isoform): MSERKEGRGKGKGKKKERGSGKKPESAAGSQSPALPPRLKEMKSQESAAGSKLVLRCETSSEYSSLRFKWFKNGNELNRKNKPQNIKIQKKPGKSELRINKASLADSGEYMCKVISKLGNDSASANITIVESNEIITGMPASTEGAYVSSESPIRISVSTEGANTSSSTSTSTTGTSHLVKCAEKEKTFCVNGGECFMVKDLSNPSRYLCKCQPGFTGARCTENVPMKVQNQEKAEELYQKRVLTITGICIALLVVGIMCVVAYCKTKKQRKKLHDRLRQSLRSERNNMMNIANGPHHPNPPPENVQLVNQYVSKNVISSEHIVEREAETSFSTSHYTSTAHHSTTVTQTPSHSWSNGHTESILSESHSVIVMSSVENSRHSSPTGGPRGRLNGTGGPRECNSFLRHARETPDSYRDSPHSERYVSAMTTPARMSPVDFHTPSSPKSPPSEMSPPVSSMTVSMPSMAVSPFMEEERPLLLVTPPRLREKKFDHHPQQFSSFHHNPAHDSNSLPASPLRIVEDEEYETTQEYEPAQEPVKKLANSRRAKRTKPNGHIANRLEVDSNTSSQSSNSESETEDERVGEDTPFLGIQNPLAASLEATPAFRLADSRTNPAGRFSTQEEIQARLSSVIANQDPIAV
Experiment [7] relates to Neuregulin-1 EGF-like domain. Briefly: binders of neuregulin-1 EGF-like domain, primary screen, biochemical, small-molecule microarray, 635 nm fluorescence (AID 1081).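 Note: binding of the protein to compounds printed on small-molecule microarray slides.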 The note with it: small-molecule microarray binding, higher = more signal.
Experiment [8] is described as follows: FRG1 promoter luciferase signal modulators, primary screen, FRG1 inhibition for FSHD, cell-based, C2C12 myotubes, firefly/Renilla luciferase, luminescence (AID 1084). The conditions noted are these: higher = more signal, called active from +8 up or from −8 down.
Experiment [9] is described as follows: binders of probe aFST on microarray, primary screen, stem cell growth factor project, biochemical, small-molecule microarray, fluorescence 635/667 (AID 1086).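 Note: score merges 667 nm fluorescence with signal-to-noise of each printed compound spot.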 The note with it: higher = more signal.
A short description of experiment [10]: binders of probe aHhip on microarray, primary screen, stem cell growth factor project, biochemical, small-molecule microarray, fluorescence 635/667 (AID 1087).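 Note: score merges spot fluorescence at 667nm with spot signal to noise ratio.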 The note with it: higher = more signal.

`COCCOC(=O)N1C(=O)[C@@]2(c3cc(C#CCNC(N)=O)ccc31)[C@H](C(=O)N1CCN(c3ncccn3)CC1)[C@H]1C(=O)O[C@H](c3ccccc3)[C@H](c3ccccc3)N1[C@@H]2c1ccc(O)cc1`: the composite z-score in experiment [1] was -1.35; in experiment [2] it was 0.0122; in [3], -0.282; in experiment [4], -0.129; in experiment [5] it was -1.15; in experiment [6], -0.37. Further, the composite z-score was -0.475 in [7], -0.874 in experiment [9] and -0.769 in experiment [10]. Also, the z-score in experiment [8] was -1.04 (inactive).
In the case of `COC(=O)[C@@]1(Cc2ccccc2)[C@H]2c3cc(C(=O)N(C)C)n(Cc4ccc(Cl)c(C(F)(F)F)c4)c3C[C@H]2CN1C(=O)c1ccccc1`, the composite z-score in experiment [1] was 0.0539; in experiment [2], 0.277; in experiment [3] it was 0.372; in experiment [4], 1.09; in experiment [5], 1.61; in experiment [6], 1.35. Further, the results for the composite z-score in experiment [7], in [9] and in [10] were 1.18, 1.51 and 0.26, respectively. Also, in [8], the z-score is -3.33 (inactive).
In the case of `O=C1c2ccccc2[C@](Cc2ccccc2I)(C(=O)NCCN2CCOCC2)[C@H](c2ccc(CO)cc2)N1Cc1ccccc1C(F)(F)F`, the composite z-score in experiment [1] is -0.103; in [2], 0.321; in [3] it was -0.1; in [4] it was 0.0371; in experiment [5] it was 0.614; in experiment [6], 1.2. Moreover, the composite z-score in [7] amounted to 1.25; in [9], 0.558; in [10] it was 0.0156. Also, the z-score in [8] was -1.66 (inactive).
Take `COC(=O)[C@@]1(Cc2ccc(F)cc2)[C@H]2c3cc(C(=O)N(C)C)n(Cc4ccc(C(F)(F)F)nc4)c3C[C@H]2CN1C(=O)c1ccccc1`: the composite z-score amounted to 1.5 in experiment [1]; 0.474 in experiment [2]; 0.0642 in experiment [3]; 0.69 in [4]; 1.74 in [5]; 2.03 in experiment [6]. The figures for the composite z-score in [7], in [9] and in experiment [10] were 1.18, 1.97 and 0.264, respectively. For the same compound, the z-score in experiment [8] was -0.909 (inactive).
As for `C=C(COC)C(=O)CC[C@H](OC(C)=O)c1ccc(CO)o1`, the composite z-score in [1] was -0.374; in experiment [2], 0.275; in experiment [3], -0.148; in [4], 0.265; in experiment [5] it was -0.0537; in experiment [6], 0.0866. Also, the figures for the composite z-score in experiment [7], in [9] and in experiment [10] were 0.0976, -0.225 and -0.132, respectively. In experiment [8], the z-score was -0.28 (inactive).
Regarding `COCCOC(=O)N1C(=O)[C@@]2(c3cc(C#CCC(C(=O)OC)C(=O)OC)ccc31)[C@H](C(N)=O)[C@H]1C(=O)O[C@H](c3ccccc3)[C@H](c3ccccc3)N1[C@@H]2c1ccccc1OCCO`, the composite z-score in experiment [1] was -0.453; in experiment [2] it was -0.413; in [3], -0.152; in [4] it was 0.47; in [5], 0.937; in experiment [6] it was 0.555. The composite z-score is 1.19 in experiment [7], 0.6 in experiment [9] and -0.0618 in experiment [10]. Further, the z-score in experiment [8] was -1.3 (inactive).
Consider `CCOC(=O)C[C@H]1[C@H](OC(=O)c2cc3ccccc3oc2=O)[C@@H](NC(=O)Cc2ccc(OC)cc2)c2cc(OCCCO)ccc2N1C(=O)Cc1ccc(OC)cc1`, for which the composite z-score in [1] is -0.545; in experiment [2] it was 0.58; in experiment [3], -0.125; in experiment [4] it was 0.527; in [5] it was 0.791; in experiment [6], 0.185. For the same compound, the figures for the composite z-score in [7], in experiment [9] and in experiment [10] were 0.507, 1.43 and -0.179, respectively. Besides, the z-score in experiment [8] is -1.39 (inactive).
Turning to `COc1ccc(C#Cc2ccc3c(c2)[C@]2(C(=O)N3)[C@H](c3ccccc3OCCO)N3[C@H](c4ccccc4)[C@H](c4ccccc4)OC(=O)[C@H]3[C@@H]2C(=O)NC[C@H](O)c2ccccc2)cc1`, the composite z-score in experiment [1] is -0.38; in experiment [2] it was 0.203; in experiment [3], -0.0628; in experiment [4], 0.146; in [5], 1; in experiment [6] it was 0.698. Also, the results for the composite z-score in [7], in experiment [9] and in experiment [10] were 1.27, 0.469 and 0.21, respectively. Besides, the z-score in [8] is 0.621 (inactive).
Turning to `C=CC[C@@]1(C(=O)NCCCOC)N=C(c2ccc(OCCCO)cc2)O[C@@H]1c1ccccc1CN=[N+]=[N-]`, the composite z-score was 0.227 in experiment [1]; -0.448 in [2]; 0.106 in experiment [3]; 0.744 in [4]; 1.43 in [5]; 1.79 in [6]. Further, the composite z-score was 1.03 in experiment [7], 1.25 in experiment [9] and -0.105 in experiment [10]. Also, the z-score in experiment [8] was -1.97 (inactive).
In the case of `[N-]=[N+]=NCc1ccccc1C[C@]1(C(=O)N2CCCCC2)COC(c2ccc(OCCCO)cc2)=N1`, the composite z-score in experiment [1] is 0.438; in experiment [2], 0.184; in experiment [3] it was -0.0151; in [4], 1.01; in experiment [5], 0.207; in experiment [6], 1.13. Besides, the composite z-score in experiment [7] was 0.996; in experiment [9], 1.68; in [10] it was 2.35. The z-score in [8] was -4.13 (inactive).
Turning to `COC(=O)[C@@]1(Cc2ccc(F)cc2)[C@H]2c3cc(C(=O)N4CCCC4)n(C[C@H](O)CO)c3C[C@H]2CN1C(=O)c1ccccc1`, the composite z-score in experiment [1] was determined as 0.468; in experiment [2] it was 0.501; in experiment [3], 0.474; in experiment [4] it was 0.697; in [5], 1.17; in experiment [6], 2.15. The composite z-score in experiment [7] amounted to 1.16; in experiment [9] it was 1.42; in [10], 1.35. The z-score in [8] was 3.49 (inactive).
For the compound `COc1ccc([Si](C)(C)[C@H]2[C@H](CC(=O)N3CCC[C@H]3CO)O[C@@]3(C(=O)N(C)c4c(Br)cc(C)cc43)[C@@H]2C)cc1`, the composite z-score stood at 0.536 in experiment [1]; 1.88 in experiment [2]; 0.336 in experiment [3]; 1.04 in [4]; 0.284 in experiment [5]; 2.51 in experiment [6]. The composite z-score in [7] stood at 1.41; in experiment [9], 1.12; in [10], 0.104. The z-score in experiment [8] is -1.39 (inactive).
`O=C1OC[C@@H](c2ccccc2)n2cc(/C=C/c3ccccc3)cc21`: the composite z-score in [1] was 0.0087; in experiment [2], -0.382; in experiment [3] it was -0.178; in experiment [4], -0.162; in experiment [5], -0.924; in experiment [6] it was 0.895. Besides, the composite z-score is 0.132 in experiment [7], -0.503 in [9] and -0.306 in experiment [10]. The z-score in [8] was -0.144 (inactive).
For `CC(C)(C)OC(=O)CC[C@]1(C(N)=O)N=C(c2ccc(OCCCO)cc2)O[C@H]1c1ccccc1N=[N+]=[N-]`, the composite z-score was 0.365 in experiment [1]; -0.434 in experiment [2]; -0.0088 in [3]; 0.396 in [4]; 0.9 in [5]; 1.73 in experiment [6]. The values for the composite z-score in experiment [7], in [9] and in [10] were 1.48, 0.616 and 0.213, respectively. Besides, the z-score in [8] is 6.25 (inactive).
Turning to `O=C1OCCC/C=C\[C@H]2OC34C=CCN(Cc5ccccc5)C(=O)[C@H]3N(CCO)C(=O)[C@@H]4C12` (stereo not given in full), the composite z-score is 0.166 in experiment [1]; 1.08 in [2]; -0.226 in [3]; 0.866 in experiment [4]; 0.479 in experiment [5]; 1.79 in [6]. The composite z-score in experiment [7] was 1.53; in experiment [9], -0.342; in experiment [10] it was -0.0994. Also, the z-score in experiment [8] is 0.0936 (inactive).
Take `CC(C)(C)OC(=O)N1[C@@H](C=C(Br)Br)COC1(C)C`: the composite z-score in [1] is -0.195; in [2] it was -0.0287; in [3], 0.0014; in [4], 0.348; in experiment [5], 0.519; in experiment [6], -0.0961. The composite z-score in experiment [7] stood at 0.286; in [9], 0.125; in experiment [10], 0.0302. Moreover, the z-score in [8] was -1.42 (inactive).
